Measured values from PubChem BioAssay AID938 (National Center for Advancing Translational Sciences (NCATS), 2007).
“And” between values parts separate entries of the source, which are not always exact repeats. Equal entries are not always repeated. Out of some 73,000 compounds screened, about 1,800 (2.5%) were called active. Another 13% or so got no clear call; they are omitted. Calls follow the shape of the dose curve; as a rule, active = well fitted activation curve with a large enough effect; inconclusive = small, poorly fitted or top-dose-only effect; inactive = no such curve, though single readings can be large or run the other way. The full list was thinned out, with actives kept by preference. Some structures have more than one record in an assay (separate samples or runs), and their calls can disagree.

Experiment: qHTS Assay for Agonists of the Thyroid Stimulating Hormone Receptor: Activators of Intracellular cAMP Concentrations in Parental HEK 293; also: nearly all actives have a fitted effect of over 55% in size; as to activation: % of control where 0% means no effect
Conditions: parental HEK293 CNG cAMP sensor, membrane potential fluorescence; series mostly up to 57.1 µM; activation: at the top concentration
From the text: NIH Chemical Genomics Center [NCGC]
NIH Molecular Libraries Screening Centers Network [MLSCN]
PI Name: Dr. Marvin Gershengorn
This cell based assay utilized a cyclic nucleotide gated ion channel (CNG) as a biosensor for cAMP induction. HEK 293 cells stably expressing the modified CNG were purchased from BD biosciences (http://www.atto.com/products/actone/features_benefits.shtml) . Stimulation of cAMP production causes the CNG to open and subsequent membrane depolarization to occur. A fluorescent membrane potential dye (BD biosciences) was utilized to detect cAMP stimulation in cells.
The cells were maintained in DMEM medium (Invitrogen) containing 10 % FBS (Hyclone), 100 units/ml Penicillin, 100 ug/ml Streptomycin (Invitrogen), and 250 ug/ml Geneticin (Invitrogen) and 1 ug/ml Puromycin (Invitrogen) at 37C in 5% CO2. This assay was used as a counterscreen to "qHTS Assay for Agonists of the Thyroid Stimulating Hormone Receptor", to control for compounds signaling through endogenous receptors and other targets of HEK 293 cells.
NCGC Assay Protocol Summary:
High Throughput Screening. Freshly passaged cells were dispensed into 1536-well assay plates at 4 ul/well in DMEM containing phenol red (Invitrogen), 10% FCS (Hyclone), and 100 units/ml Penicillin, 100 ug/ml Streptomycin (Invitrogen) and incubated at 37 C with 5% CO2 for 20 to 36 hrs before the robotic screening. The screen was initiated by addition of 4 ul/well membrane potential dye containing 100 uM RO 20-1724 (Sigma Aldrich), followed by 60 min incubation at room temperature to allow for dye equilibration across the cell membrane. 23 nl/well compound or control was then added to the assay plates, which were incubated for additional 30 min before reading a Envision fluorescence plate reader (Perkin Elmer) in bottom-read mode for fluorescence intensity (emission at 590 nm).
Keywords: cAMP, CNG Ion Channel, quantitative high throughput screening, qHTS, HTS, probe identification, CNG, cAMP, cyclic nucleotide gated ion channel PubChem
Potency is read from the fitted curve at half-maximal effect.

| SMILES | Potency | activation |
| --- | --- | --- |
| CC(C)(c1ccccc1)c1ccc(O)cc1 | – | 14.7% (inactive) |
| CC(C)(C)C(O)(CCc1ccc(Cl)cc1)Cn1cncn1 (stereo not given) | – | 1.41% (inactive) |
| O=[N+]([O-])c1ccc(Cl)c(Cl)c1 | – | 11.3% (inactive) |
| CCCCC#N | – | 8.65% (inactive) |
| N#CCCCl | inactive | – |
| Fc1ccc(C(OCCN2CCN(C/C=C\c3ccccc3)CC2)c2ccc(F)cc2)cc1 | – | -30.9% (inactive) |
| CC(C)CC(C)Nc1ccc(Nc2ccccc2)cc1 (stereo not given) | – | -10.5% (inactive) |
| c1ccc(C2NCc3ccccc3-n3cccc32)cc1 (stereo not given) | 25.1 µM (active) | – |
| O=C1C2(Cl)C3(Cl)C4(Cl)C(Cl)(Cl)C5(Cl)C3(Cl)C1(Cl)C5(Cl)C24Cl (stereo not given) | inactive | – |
| C/C(CCc1c[nH]c2ccccc12)=N\O | – | 2.11% (inactive) |
| CC(C)(c1ccc(OC[C@@H]2CO2)cc1)c1ccc(OC[C@H]2CO2)cc1 | – | 23.3% (inactive) |
| NCCc1c[nH]c2ccc(O)cc12 | inactive and 31.6 µM (active) | – |
| ClC(Cl)(Cl)c1ccccc1 | inactive | – |
| COc1ccc(C2NCc3ccc4c(c3-n3cccc32)OCO4)cc1OC (stereo not given) | – | 19.3% (inactive) |
| C[C@@]1([C@@H](NP(=O)(c2ccccc2)c2ccccc2)c2ccccc2)C[C@H]1CCO | 15.8 µM (active) | – |
